The values that follow come from PubChem BioAssay AID1851 (National Center for Advancing Translational Sciences (NCATS), 2009).

Structures are written as SMILES. “And” between values parts separate entries of the source, which are not always exact repeats. Equal values may be shown once. Hit rate of the full screen: of about 16,000 compounds, about 5,800 (36%) were called active. Roughly 23% stayed inconclusive and do not appear here. The call rests on the fitted dose curve; in most records, active means well fitted curve in the direction sought with a large enough effect; inconclusive means small, poorly fitted or top-dose-only effect, or effect the other way; inactive means no such curve, though single readings can be large or run the other way. Some of the results follow. Where a structure was tested more than once in an assay, its records may differ in their call.
On the % scale 0 is the no-effect control and ±100 the full control effect.

Sequence of Cytochrome P450 2C19 (Homo sapiens) (P33261 whole entry, looked up): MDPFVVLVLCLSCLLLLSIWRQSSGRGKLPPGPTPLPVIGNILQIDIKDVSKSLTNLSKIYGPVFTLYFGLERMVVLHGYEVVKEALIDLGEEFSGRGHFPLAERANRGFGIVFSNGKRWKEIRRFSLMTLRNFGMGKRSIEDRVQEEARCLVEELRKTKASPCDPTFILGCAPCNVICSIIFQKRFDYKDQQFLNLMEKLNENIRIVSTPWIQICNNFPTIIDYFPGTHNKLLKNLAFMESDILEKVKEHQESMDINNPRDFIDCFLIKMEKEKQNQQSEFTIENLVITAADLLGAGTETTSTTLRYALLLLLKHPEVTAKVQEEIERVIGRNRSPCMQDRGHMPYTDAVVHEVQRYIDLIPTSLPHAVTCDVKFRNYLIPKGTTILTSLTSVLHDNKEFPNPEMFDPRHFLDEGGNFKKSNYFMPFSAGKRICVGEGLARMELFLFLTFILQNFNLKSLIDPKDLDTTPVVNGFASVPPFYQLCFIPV

The assay has as its target Cytochrome P450 2C19 (Homo sapiens) (UniProt P33261). As to the kind of experiment: Cytochrome panel assay with activity outcomes. The conditions noted are these: recombinant CYP, pro-luciferin dealkylation, luminescence, p450-cyp2c19; series mostly up to 57.1 µM; activity, negative = inhibition: at the top concentration.
For the molecule `COc1cccc([C@H]2Oc3ccc(OC)cc3/C(=N\OC[C@@H](O)[C@@H]3O[C@@H]4OC(C)(C)O[C@@H]4[C@H]3O)[C@@H]2O)c1`, the activity, negative = inhibition is -33% [at 11.4 µM] (inactive).
For `COCC(=O)N1CCC[C@@]2(CCN(c3ncccn3)C2)C1`, the “activity, negative = inhibition” value is -9.51% (inactive).
Consider `CN=C1N[C@H](c2ccccc2)N(c2ccccc2)S1`, for which the “activity, negative = inhibition” value is 8.52% (inactive).
For the molecule `O=C(O)c1cccc2cccc(-c3cccc4cccc(C(=O)O)c34)c12`, the “activity, negative = inhibition” value was -9.27% [at 11.4 µM] (inactive).
On to `Cc1cc2ccccc2nc1SCC(=O)Nc1nc(-c2ccccc2)cs1`, for which the “activity, negative = inhibition” value is -7.04% (inactive).
In the case of `COc1cccc(Nc2nc(-c3ccc(O)cc3)cs2)c1`, the concentration at half-maximal activity (AC50) was 2.51 µM (active).
With `COc1ccccc1-c1ccc2ncnc(NCc3cccnc3)c2c1`, the AC50 was 0.00794 µM (active).
Consider `O=c1c(CCc2ccccc2)nc2cncnc2n1-c1ccccc1`, for which the AC50 is 10 µM (active).
With `CCC(CC)C(=O)c1c[nH]c(C(=O)NCCCN2CCOCC2)c1`, the AC50 entry was “inactive”.
The same measure, in the same setting: to `CN(C)CCC[C@@]1(c2ccc(F)cc2)OCc2cc(C#N)ccc21` belongs “inactive and 3.16 µM (active)”; to `O=C1Nc2ccc(F)cc2C12SCCS2`, 11.2 µM (active).
Turning to `Clc1ccc2c(c1)C1=C(C(c3ccncc3)O2)C(c2ccc(Br)cc2)n2ncnc2N1` (configuration not stated), the AC50 is 0.708 µM (active).
Regarding `CCOC(=O)C1=C(C)NC(C)=C(C(=O)OC)[C@H]1c1cccc([N+](=O)[O-])c1`, the AC50 is 0.251 µM (active).
Consider `O=C(O)CCNc1ccccc1C(=O)O`, for which the activity, negative = inhibition is 16.3% [at 11.4 µM] (inactive).
Same read-out and setting: to `O=C(c1cnccn1)N1CCC2(CCN(Cc3nccs3)CC2)CC1` belongs 21.5% (inactive).
Regarding `CCc1nnc(NC(=O)CSc2ncnc3c2cnn3-c2ccc(OC)cc2)s1`, the “activity, negative = inhibition” value was -18.2% (inactive).
On the same count and under the same terms, under `COCCNc1ncnc2ccc(-c3ccoc3)cc12` stands 21.5% (inactive).
Regarding `S=c1[nH]nc(CSCc2ccccc2Cl)n1-c1ccccc1`, the AC50 is 0.708 µM (active).
Regarding `S=C(NCCSCc1c(Cl)cccc1Cl)Nc1ccccc1`, the half-maximal activity concentration (AC50) is 1.41 µM (active).
Same read-out and setting: under `COc1cccc(Cn2c(NCc3cccnc3)nc3c2c(=O)n(C)c(=O)n3C)c1` stands 17.8 µM (active).
In the case of `COCCn1c(=O)c(-c2cn(C)c3ccccc23)nc2cnc(OCc3ccccc3)nc21`, the “activity, negative = inhibition” value is -1.54% (inactive).
On the same count and under the same terms, under `CC[N+](CC)(CC)CCOc1ccc(/C=C\c2ccccc2)cc1` stands 4.13% (inactive).
`Cc1cc2cc3c(cc2nc1SCC(=O)Nc1c(C)cccc1C)CCC3`: the AC50 is 3.55 µM (active).
As to `CO[C@@H]1COC(=O)[C@H](CCSC)NC(=O)C/C=C\[C@@H](C)COC(=O)[C@@H]2CCCN2C(=O)C/C=C\[C@H]1C`, the “activity, negative = inhibition” value was 43.9% [at 11.4 µM] (inactive).
Regarding `c1cncc(CNc2ccnc(-c3ccc4c(c3)OCO4)n2)c1`, the AC50 is 5.01 µM (active).
On the same count and under the same terms, to `Cc1ccc(NC2=NC(c3ccccc3)n3c(nc(C)cc3=O)N2)c(C)c1` (configuration not stated) belongs 14.1 µM (active).
Turning to `COc1ccc(-c2cc(C(=O)O)c3c(C)nn(-c4ccccn4)c3n2)cc1`, the “activity, negative = inhibition” value was -24.8% (inactive).
As for `CO[C@@H]1COC(=O)[C@H](Cc2ccccc2)NC(=O)C/C=C\[C@@H](C)[C@H](OC)COC(=O)[C@@H](C)NC(=O)C/C=C\[C@H]1C`, the activity, negative = inhibition is 10.6% [at 11.4 µM] (inactive).
`O=C1C2C3c4ccccc4C(c4ccccc43)C2C(=O)N1c1nc(-c2ccccc2)cs1` (configuration not stated): the AC50 was 1.78 µM (active).
In the case of `NNC(=O)Cc1cccnc1`, the activity, negative = inhibition was 7.22% [at 11.4 µM] (inactive).
Still for that read-out and setting: to `COc1ccc([C@H](O)c2ccccn2)cc1` belongs -15.9% [at 11.4 µM] (inactive).
In the case of `COc1cc(OC)c(C2N(c3cc(C)on3)C(=O)C3CCCN32)cc1OC` (configuration not stated), the “activity, negative = inhibition” value is -29% (inactive).
Turning to `c1cncc(-c2ccc3ncnc(NC4CCNCC4)c3c2)c1`, the AC50 entry is “inactive”.
The same measure, in the same setting: to `Cc1ccc(C)c(-c2cc(C(=O)Nc3nccs3)c3ccccc3n2)c1` belongs 10 µM (active); to `CCOC(=O)N1N=C(c2ccccc2)CC1(O)C(F)(F)F` (configuration not stated), 15.8 µM (active).
On to `C=CC[C@H](N)C(=O)O`, for which the “activity, negative = inhibition” value was 16.6% (inactive).
Take `Cc1ccnc2nc(C(=O)OCC(=O)Nc3ccc4c(c3)OC(F)(F)O4)nn12`: the “activity, negative = inhibition” value was -13.2% (inactive).
Consider `CC(C)(C)n1nnnc1C(c1cccnc1)N(Cc1ccccc1)Cc1ccco1` (configuration not stated), for which the AC50 is 11.2 µM (active).
With `CCOc1ccc(-c2nnc3n2N=C(c2ccc(OC)cc2)CS3)cc1`, the AC50 was 4.47 µM (active).
Take `Cc1ccc(C2CC(C(F)(F)F)n3nc(C(=O)NCCN4CCOCC4)cc3N2)cc1` (configuration not stated): the “activity, negative = inhibition” value was -29.1% (inactive).
For the molecule `Cc1cnc(CNc2cc(-c3ccccc3Cl)ncn2)cn1`, the “activity, negative = inhibition” value is -20.8% (inactive).
Consider `CCn1c(-c2ccc(N(C)C)cc2)nc2ccccc21`, for which the AC50 was 39.8 µM (active).
For `O=C1OCCC1Sc1nnnn1-c1ccccc1` (configuration not stated), the AC50 was 22.4 µM (active).
As to `CCOc1ccc(N=C2NC(=O)C(CC(=O)O)S2)cc1` (configuration not stated), the “activity, negative = inhibition” value was -16.7% (inactive).
For the molecule `O=C(Oc1ccccc1)N1CCC2(CC1)CCN(c1ccccc1)CC2`, the “activity, negative = inhibition” value was -34.4% (inactive).
On the same count and under the same terms, under `O=C(O)c1c2c(c(O)c3c1CN(C1CCCCC1)CO3)OCN(C1CCCCC1)C2` stands 22.2% [at 11.4 µM] (inactive).
For `CCSc1nnc2n(N)c(=O)c3ccccc3n12`, the “activity, negative = inhibition” value is -68.5% (inactive).
Same read-out and setting: under `CC1=C(C(N)=O)C(c2ccccn2)n2nc(SCc3ccccc3Cl)nc2N1` (configuration not stated) stands -88% (inactive).
On the same count and under the same terms, under `CCC(=O)N1CCc2cc(S(=O)(=O)NC(C(=O)NCc3ccc(F)cc3)C(C)C)ccc21` (configuration not stated) stands -14.1% (inactive).
As to `Cc1nc2c3cnn(-c4ccc(C)c(C)c4)c3ncn2n1`, the AC50 was 10 µM (active).
Regarding `CCOC(=O)CC(NC(=O)c1ccco1)c1ccc(OC)cc1` (configuration not stated), the half-maximal activity concentration (AC50) is 14.1 µM (active).
Still for that read-out and setting: to `CCOc1ccc(NC(=S)N(Cc2ccc(Cl)cc2)Cc2ccco2)cc1` belongs 7.94 µM (active); to `C[C@@H]1CCC[C@H](C)N1NC(=O)c1ccc(Cl)c(S(N)(=O)=O)c1`, “inactive”.
Turning to `CCCC1C(=O)N(c2ccccc2)C1c1ccccc1` (configuration not stated), the AC50 is 4.47 µM (active).
In the case of `O=C(O)[C@@H]1CS[C@@]2(CCCN(Cc3ccccc3)C2)N1`, the activity, negative = inhibition is 7.34% [at 11.4 µM] (inactive).
Same read-out and setting: to `NCCSS(=O)(=O)CCN` belongs 4.15% [at 11.4 µM] (inactive).
Regarding `CN(C)Cc1cc(O)c(O)c(CN(C)C)c1`, the activity, negative = inhibition was -24% [at 11.4 µM] (inactive).
Take `CN(CCc1ccccn1)Cc1ccc(Cl)cc1Cl`: the AC50 was 0.447 µM (active).
On to `Cc1ccc(NC(=S)NCCN2CCOCC2)cc1C`, for which the AC50 was 5.01 µM (active).
For the molecule `Cc1cc(Cl)ccc1OCCCC(=O)N1CCN(C)CC1`, the AC50 was 5.62 µM (active).
The same measure, in the same setting: to `COc1ccccc1-c1cc(N(C)Cc2ccco2)ncn1` belongs 3.98 µM (active).
On to `O=C(c1cccc(F)c1)N1CCC2(CC1)CCN(c1cccc(-c3ccccc3)c1)CC2`, for which the “activity, negative = inhibition” value was -26.8% (inactive).
Turning to `CCOCCCn1cnc2c([nH]c3cc(OC)ccc32)c1=O`, the AC50 was 1.41 µM (active).
On to `CCC(C)(C)N=C(NC#N)Nc1cccnc1`, for which the “activity, negative = inhibition” value is 15.9% (inactive).
The same measure, in the same setting: to `O=C(c1csnn1)N1CCC2(CCCN(Cc3ccccc3)C2)CC1` belongs 2.09% (inactive); to `Cn1cccc1C(=O)N1CCC2(CC1)CCN(c1ncccn1)CC2`, -26.1% (inactive).
Take `FC(F)(F)c1nc2ccccc2nc1N/N=C/c1ccc(Cl)cc1`: the AC50 is 3.55 µM (active).
For `CCN(CC)C[C@@H](O)CN1CCCCc2nc(C)c(C)cc21`, the activity, negative = inhibition was 32.1% [at 11.4 µM] (inactive).
For `CCCCC1=NN2C(=N)CC(=O)N=C2S1`, the “activity, negative = inhibition” value is 21.6% (inactive).
Turning to `O=C(NCCOC12CC3CC(CC(C3)C1)C2)c1cccc(Br)c1`, the AC50 was 0.891 µM (active).
Still for that read-out and setting: under `C[C@@H](C(=O)NCCc1c[nH]c2ccccc12)[C@H]1C[C@]1(C)[C@H](NC(=O)OCc1ccccc1)c1ccccc1` stands 2.51 µM (active).
In the case of `O=C(c1ccccc1)c1cc(F)c(N2CCOCC2)cc1Cl`, the concentration at half-maximal activity (AC50) was 0.708 µM (active).
For the molecule `CC1CC2=C(NC(=S)NC2c2ccc(F)cc2)/C(=C/c2ccc(F)cc2)C1` (configuration not stated), the AC50 is 3.55 µM (active).
As for `CCOC(=O)N/N=C1/C[C@@H](O)[C@@H](O)[C@@H]2[C@@H]3C(=O)N(C(C)(C)C)C(=O)[C@H]3CC[C@@H]12`, the activity, negative = inhibition was -19.4% [at 11.4 µM] (inactive).
As to `COc1ccc2c(c1)Cc1sc(NC(=O)c3ccco3)nc1-2`, the AC50 is 14.1 µM (active).
Same read-out and setting: to `Fc1ccc(Nc2ccnc(-c3ccc4c(c3)OCO4)n2)cc1` belongs 2 µM (active); to `O=C(N/N=C\c1ccc(Sc2ccccn2)o1)c1cccc(Br)c1`, 2.51 µM (active).
For the molecule `CCNc1ccc(Br)cc(C(=O)/C=C/c2ccc3c(c2)OCO3)c1=O`, the half-maximal activity concentration (AC50) was 3.98 µM (active).
Turning to `CN1CCc2cc3c(cc2[C@@H]1[C@@H]1C(=O)Oc2c1ccc1c2OCO1)OCO3`, the AC50 was 0.02 µM (active).
Take `C/C=C\C1=C(CO)C(=O)C2O[C@]2(CC=C(C)C)C1=O` (some centres not stated): the activity, negative = inhibition was -25.8% [at 11.4 µM] (inactive).
Consider `Cc1cc(C(C)(C)CC(C)(C)C)ccc1OCCOCC[N+](C)(C)Cc1ccccc1`, for which the activity, negative = inhibition is -43.6% [at 25.6 µM] (inactive).
As for `CCOC(=O)C1=C(C)N=C2SC(C(=O)OC)=CC(=O)N2C1c1ccc(F)cc1` (configuration not stated), the AC50 was 1.26 µM (active).
Turning to `Cc1nc(-c2cccnc2)sc1C(=O)Nc1ccc(Cl)cc1`, the concentration at half-maximal activity (AC50) is 11.2 µM (active).
Regarding `CC(=O)/C(=N\N=C(N)N)c1ccccc1`, the “activity, negative = inhibition” value was 102% [at 11.4 µM] (inactive).
The same measure, in the same setting: to `COc1cccc2c1C(=O)c1c(O)c3c(c(O)c1C2=O)C[C@@](O)(C(=O)CO)C[C@H]3O[C@H]1C[C@@H](N)[C@H](O)[C@@H](C)O1.[W]` belongs 9.1% [at 11.4 µM] (inactive).
Still for that read-out and setting: to `O=C(CCCN1CCC(O)(c2cccc(C(F)(F)F)c2)CC1)c1ccc(F)cc1` belongs -23.7% (inactive).
Turning to `CCOc1ccccc1NC(=O)CSc1nnc(-c2cnccn2)n1C`, the AC50 was 15.8 µM (active).
On the same count and under the same terms, to `c1ccc(SCc2nc3ccccc3[nH]2)cc1` belongs 1.41 µM (active).
Still for that read-out and setting: to `O=C(NCCN1CCOCC1)c1ccc2ccccc2c1` belongs 7.94 µM (active).
`CC(=O)NCCNc1ncnc2ccc(-c3ccoc3)cc12`: the “activity, negative = inhibition” value was 2.38% (inactive).
Consider `CC(=O)COC(=O)CCc1nc2ccccc2[nH]c1=O`, for which the AC50 (in general, the concentration at which the activity in the assay is half-maximal) was 11.2 µM (active).
With `COc1ccccc1CNc1nc(-c2ccc3c(c2)OCO3)nc2ccccc12`, the AC50 is 3.16 µM (active).
